# In PubChem BioAssay AID1159580 (chemical genetic matrix, 2015):
# The campaign covered roughly 5,500 compounds. About 2,000 (36%) were called active. About 18% were inconclusive and are not listed. The list shows a part of the results. Values without a mark were called inactive. Cut-off read from the data, not from the text of the source: active = normalized growth mostly below about 0.91 (no sharp cut-off); inconclusive = no clear call, values can overlap the other calls; inactive = mostly above about 0.92.
# Test: chemical genetic growth profiling, strain panel (AID 1159580);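 note: tested at 20 µM; growth read once vehicle control cultures reached saturation at 30 °C; 1 = growth at the plate median or of vehicle wells; lower values mean less growth of the strain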
# Conditions: growth OD
# [1] = S. cerevisiae deletion strains, locus YAL013W, strain DEP1, stronger effect = lower value
# [2] = S. cerevisiae deletion strains, locus YBR229C, strain ROT2, stronger effect = lower value
# [3] = S. cerevisiae deletion strains, locus YDL101C, strain DUN1, stronger effect = lower value
# [4] = S. cerevisiae deletion strains, locus YDR150W, strain NUM1, stronger effect = lower value
# [5] = S. cerevisiae deletion strains, locus YEL061C, strain CIN8, stronger effect = lower value
# [6] = S. cerevisiae deletion strains, locus YGR078C, strain PAC10, stronger effect = lower value
# [7] = S. cerevisiae deletion strains, locus YHR030C, strain SLT2, stronger effect = lower value
# [8] = S. cerevisiae deletion strains, locus YHR087W, strain rtc3, stronger effect = lower value
# [9] = S. cerevisiae deletion strains, locus YJL187C, strain SWE1, stronger effect = lower value
# [10] = S. cerevisiae deletion strains, locus YJR043C, strain POL32, stronger effect = lower value
# [11] = S. cerevisiae deletion strains, locus YJR075W, strain HOC1, stronger effect = lower value
# [12] = S. cerevisiae deletion strains, locus YKL190W, strain CNB1, stronger effect = lower value
# [13] = S. cerevisiae deletion strains, locus YLR039C, strain RIC1, stronger effect = lower value
# [14] = S. cerevisiae deletion strains, locus YLR058C, strain SHM2 (second series), stronger effect = lower value
# [15] = S. cerevisiae deletion strains, locus YLR085C, strain ARP6, stronger effect = lower value
# [16] = S. cerevisiae deletion strains, locus YLR262C, strain YPT6, stronger effect = lower value
# [17] = S. cerevisiae deletion strains, locus YML094W, strain GIM5, stronger effect = lower value
# [18] = S. cerevisiae deletion strains, locus YMR219W, strain ESC1, stronger effect = lower value
# [19] = S. cerevisiae deletion strains, locus YMR263W, strain SAP30, stronger effect = lower value
# [20] = S. cerevisiae deletion strains, locus YNL153C, strain GIM3, stronger effect = lower value
# [21] = S. cerevisiae deletion strains, locus YNL298W, strain CLA4 (second series), stronger effect = lower value
# [22] = S. cerevisiae deletion strains, locus YNL322C, strain KRE1, stronger effect = lower value
# [23] = S. cerevisiae deletion strains, locus YNR030W, strain Alg12, stronger effect = lower value
# [24] = S. cerevisiae deletion strains, locus YPL055C, strain LGE1, stronger effect = lower value
# [25] = S. cerevisiae deletion strains, locus YPL241C, strain CIN2, stronger effect = lower value
# [26] = S. cerevisiae deletion strains, locus YPR135W, strain CTF4, stronger effect = lower value
structure (smiles),measurement,setting,value
N/C(Cc1cccc2ccccc12)=N/O,normalized growth,[1],1
same,normalized growth,[2],1.02
same,normalized growth,[3],1.01
same,normalized growth,[4],0.986
same,normalized growth,[5],1.02
same,normalized growth,[6],1.01
same,normalized growth,[7],1.02
same,normalized growth,[8],1.02
same,normalized growth,[9],1.02
same,normalized growth,[10],1.02
same,normalized growth,[11],1.05
same,normalized growth,[12],1.02
same,normalized growth,[13],1.06
same,normalized growth,[14],1.01
same,normalized growth,[15],1.14
same,normalized growth,[16],1.02
same,normalized growth,[17],1.01
same,normalized growth,[18],1.03
same,normalized growth,[19],1.04
same,normalized growth,"S. cerevisiae deletion strains, locus YMR307W, strain GAS1, stronger effect = lower value",1.17
same,normalized growth,[20],0.997
same,normalized growth,[21],1.02
same,normalized growth,[22],1
same,normalized growth,[23],1
same,normalized growth,"S. cerevisiae deletion strains, locus YOL006C, strain TOP1, stronger effect = lower value",1.05
same,normalized growth,[24],0.897
same,normalized growth,[25],1.22 [resistant] (active)
same,normalized growth,[26],0.945
same,normalized growth,"S. cerevisiae strains, strain wild type, stronger effect = lower value",1.02
CCc1cccc(N(C)C(N)=Nc2cccc3ccccc23)c1,normalized growth,"S. cerevisiae deletion strains, locus YAL040C, strain CLN3, stronger effect = lower value",0.98
same,normalized growth,"S. cerevisiae deletion strains, locus YCL061C, strain MRC1 (second series), stronger effect = lower value",0.989
same,normalized growth,[4],0.998
same,normalized growth,"S. cerevisiae deletion strains, locus YER002W, strain NOP16, stronger effect = lower value",1.03
same,normalized growth,[6],0.97
same,normalized growth,[11],0.983
same,normalized growth,"S. cerevisiae deletion strains, locus YNL175C, strain NOP13, stronger effect = lower value",1.03
same,normalized growth,"S. cerevisiae deletion strains, locus YNL197C, strain WHI3, stronger effect = lower value",1
same,normalized growth,"S. cerevisiae deletion strains, locus YNL224C, strain SQS1, stronger effect = lower value",0.993
same,normalized growth,"S. cerevisiae deletion strains, locus YOR083W, strain WHI5 (second series), stronger effect = lower value",0.931
same,normalized growth,[25],0.989
O=C(O)CCCNCc1cccc2ccccc12,normalized growth,[1],1.01
same,normalized growth,[2],1.01
same,normalized growth,[3],0.998
same,normalized growth,[4],0.984
same,normalized growth,[5],1.01
same,normalized growth,[6],1.01
same,normalized growth,"S. cerevisiae deletion strains, locus YGR229C, strain SMI1, stronger effect = lower value",1
same,normalized growth,[7],1.02
same,normalized growth,[8],1.01
same,normalized growth,[9],1
same,normalized growth,[10],1.01
same,normalized growth,[11],0.974
same,normalized growth,[12],1
same,normalized growth,[13],1
same,normalized growth,[14],1
same,normalized growth,[15],1.01
same,normalized growth,[16],0.999
same,normalized growth,[17],1.07
same,normalized growth,[18],0.992
same,normalized growth,[19],1
same,normalized growth,[20],0.992
same,normalized growth,[21],1
same,normalized growth,[22],1.01
same,normalized growth,[23],1
same,normalized growth,[24],1.03
same,normalized growth,[25],1.06
same,normalized growth,[26],1.05
